In PubChem BioAssay AID1259374 (The Scripps Research Institute Molecular Screening Center, 2018) one finds inhibition data, which are given here for 93 compounds.

Values joined by “and” are separate entries in the source; they are usually repeats but may differ in a detail not shown here. Identical values can stand only once. In all, about 650,000 compounds went through this assay and about 5,900 (0.91%) were called active. Rule as the data show it: active = inhibition above about 50%; inactive = the rest. The full list was thinned out, with actives kept by preference. Where a structure was tested more than once in an assay, its records may differ in their call.

For the assay, the target named is Microphthalmia-associated transcription factor (Homo sapiens) (UniProt O75030). Kind of assay: MITF inhibitors, primary screen, biochemical, AlphaScreen, human (AID 1259374).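 Also: 0% = vehicle wells with protein.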 Conditions: AlphaScreen MITF homodimerization, bead proximity signal; at 2.6 µM; stronger effect = higher value.
Microphthalmia-associated transcription factor (Homo sapiens), sequence (O75030 whole entry, looked up): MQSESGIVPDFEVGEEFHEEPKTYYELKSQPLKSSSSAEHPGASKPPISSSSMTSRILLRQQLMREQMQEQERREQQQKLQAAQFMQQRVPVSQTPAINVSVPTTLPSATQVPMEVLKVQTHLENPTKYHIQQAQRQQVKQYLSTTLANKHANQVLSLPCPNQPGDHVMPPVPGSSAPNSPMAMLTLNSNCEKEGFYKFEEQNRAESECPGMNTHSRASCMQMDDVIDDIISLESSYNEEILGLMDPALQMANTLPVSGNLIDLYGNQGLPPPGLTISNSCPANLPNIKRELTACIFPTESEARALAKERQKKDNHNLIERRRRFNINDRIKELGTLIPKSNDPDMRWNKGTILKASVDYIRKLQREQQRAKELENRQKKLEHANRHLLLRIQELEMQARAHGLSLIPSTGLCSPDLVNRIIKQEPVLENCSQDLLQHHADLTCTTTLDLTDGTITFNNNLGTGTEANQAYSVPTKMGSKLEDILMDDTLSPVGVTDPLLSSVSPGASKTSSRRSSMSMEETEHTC
On to `Cc1ccc(C(=O)Nc2cccc(C(=O)N/N=C/c3ccc(C#N)cc3)c2)cc1`, for which the inhibition was 2.24% (inactive).

Consider `CC1(C)CC(=O)C2=C(C1)Nc1ccccc1N(C(=O)Cc1ccccc1)C2c1cccc(F)c1` (stereo not drawn), for which the inhibition is 0.57% (inactive).

With `C/C(=N\NC(=O)C(O)(c1ccccc1)c1ccccc1)c1ccccc1O`, the inhibition was -4.23% (inactive).

For `O=C(Nc1ccc(-c2ccncc2)c(C(F)(F)F)c1)C1COc2ccccc2O1` (stereo not drawn), the inhibition was 53.1% (active).

Take `CCOc1ccccc1N1CCN(S(=O)(=O)c2ccc([N+](=O)[O-])cc2)CC1`: the inhibition was 6.79% (inactive).

With `O=C(NCCO)/C(=C/c1ccco1)NC(=O)c1ccccc1`, the inhibition was 13.5% (inactive).

Take `O=Cc1ccc(OCc2ccc([N+](=O)[O-])cc2)c(I)c1`: the inhibition was 9.55% (inactive).

In the case of `O=C(NCc1ccc(Cl)cc1)C1CCN(c2nnnn2-c2ccccc2)CC1`, the inhibition was 5.24% (inactive).

For `Cc1cccc(N2CC(O)=C(c3nc4ccccc4c(=O)[nH]3)C2=N)c1C`, the inhibition was -2.19% (inactive).

Take `COc1cc(/C=C(/C#N)C(N)=S)c(Br)cc1O`: the inhibition is 24.1% (inactive).

Take `CC(C)(CO)NC(=O)CCC1(Cc2ccc3ccccc3c2)CCC(=O)N1` (stereo not drawn): the inhibition is 5.16% (inactive).

Consider `CCOC(=O)c1ccccc1NC(=O)C1CC(=O)N(c2ccc(Cl)c(Cl)c2)C1` (stereo not drawn), for which the inhibition is -0.38% (inactive).

As for `COCCn1nnnc1C(c1cccnc1)N1CCN(c2ccccc2OC)CC1` (stereo not drawn), the inhibition is -7.29% (inactive).

Take `CCOC(=O)c1ccc(NC(=O)CCc2c(C)nc3nc(CN)nn3c2C)cc1`: the inhibition was 6.45% (inactive).

For `CN(C)S(=O)(=O)c1ccc(C(=O)NCc2nnc(SCC(=O)N3N=C(c4cccs4)CC3c3ccc(F)cc3)n2C)cc1` (stereo not drawn), the inhibition was -5.15% (inactive).

`O=C(c1ccccc1F)N1CCN(C2CCCC2)CC1`: the inhibition is 29.8% (inactive).

Take `C=CCn1c(C)cc(-c2csc(NC(=O)c3ccc([N+](=O)[O-])s3)n2)c1C`: the inhibition is 5.62% (inactive).

Regarding `CCC(C)NCCOCCOc1cc(C)cc(C)c1C` (stereo not drawn), the inhibition was 70.4% (active).

Regarding `COc1cc(Nc2nc(-c3ccc(OC)c(OC)c3)nc3ccccc23)cc(OC)c1`, the inhibition is -23% (inactive).

Take `CNCC(O)c1ccc(O)c(O)c1` (stereo not drawn): the inhibition is 83.8% (active) and -4.84% (inactive) and -7.17% (inactive).

On to `O=C(O)C1C2C=CC(O2)C1C(=O)Nc1nccs1` (stereo not drawn), for which the inhibition is 81.7% (active).

For `COc1cccc(C(=O)N2CCN(Cc3cc(OC)c(OC)cc3OC)CC2)c1`, the inhibition was 63.4% (active).

`O=C(Oc1cccc(OC(=O)c2ccccc2)c1)c1ccccc1`: the inhibition was -0.91% (inactive).

In the case of `c1ccc(CCCNc2nccc(Nc3ccncn3)n2)cc1`, the inhibition is 10.6% (inactive).

Consider `COC(=O)c1ccc(N2CCOCC2)c([N+](=O)[O-])c1`, for which the inhibition was 10.3% (inactive).

Regarding `COc1ccc(Cn2nc(-c3ccncc3)oc2=O)cc1`, the inhibition is 3.66% (inactive).

As for `COC(=O)c1cccc(NS(=O)(=O)c2ccc3ccccc3c2)c1C`, the inhibition was 52.5% (active).

As for `CCCCOc1ccc(OC(=O)c2ccc(-c3ccc(CC)cn3)cc2)cc1`, the inhibition is -0.56% (inactive).

Regarding `CC(C)(C)NCCOCCOc1ccc(Cl)c(Cl)c1`, the inhibition is 73.1% (active).

With `OCCNCCCOc1ccc(I)cc1`, the inhibition was -4.92% (inactive).

As to `O=C(NC1CSC/C1=N\Nc1cc([N+](=O)[O-])cc([N+](=O)[O-])c1)c1ccccc1` (stereo not drawn), the inhibition was 18% (inactive).

Regarding `CCOc1ccc(-c2ccc(SCC(=O)Nc3cc(C)on3)nn2)cc1`, the inhibition is 4.05% (inactive).

Regarding `Cc1cccc(NC(=O)CC[C@H]2CN(Cc3ccccc3)CC[C@H]2N(C)C)c1`, the inhibition is -2.16% (inactive).

As to `OC1(Cc2ccccc2)CCN(Cc2ccncc2)CC1`, the inhibition was 1.54% (inactive).

For `CCN1CCN(CCOc2ccc(-c3ccccc3)cc2)CC1`, the inhibition was 76.4% (active).

Turning to `N#Cc1cc2cc3c(cc2nc1SCC(=O)Nc1nccs1)OCO3`, the inhibition is 5.9% (inactive).

Turning to `COc1cccc(C(=O)NCCSc2ncc(-c3ccc(C)cc3)[nH]2)c1`, the inhibition was 8.31% (inactive).

`C=CCN1C(=O)/C(=C\c2cc(OC)c(O)c([N+](=O)[O-])c2)C(=O)NC1=S`: the inhibition is 57.5% (active).

For the compound `Cc1c(C(=O)c2ccccc2)oc2ccc(NC(=O)C(C)C)cc12`, the inhibition was -6.05% (inactive).

On to `COc1ccc(S(=O)(=O)/N=C2/C=C(Nc3ccc(O)cc3)C(=O)c3ccccc32)cc1`, for which the inhibition was 20% (inactive).

On to `Cc1ccc(/C=C(\C#N)C(N)=O)c(C)c1`, for which the inhibition is 6.24% (inactive).

In the case of `COc1ccc(CNCC2CN(CC(C)C)CCO2)cc1` (stereo not drawn), the inhibition is 54.3% (active).

For `CC(C)[C@@H](C(=O)OCC(=O)Nc1cccnc1Cl)N1C(=O)c2ccccc2C1=O`, the inhibition was -1.46% (inactive).

Take `O=S(=O)(/C=C/c1ccccc1)N1CCN(CCc2ccncc2)CC1`: the inhibition is 3.78% (inactive).

As to `CCS(=O)(=O)N1CCC(N2CC(C)CC(C)C2)CC1` (stereo not drawn), the inhibition is 31.2% (inactive).

For `COCCn1nnnc1C(c1ccc(F)cc1)N1CCN(c2ccccc2OC)CC1` (stereo not drawn), the inhibition was -3.53% (inactive).

As for `COc1cccc(OC)c1C(=O)N1CCN(Cc2ccccc2F)CC1`, the inhibition is 55.7% (active).

With `O=C(NN1CCOCC1)c1cccc(F)c1`, the inhibition is 0.76% (inactive).

As to `Cc1ccc(NC(=O)Nc2nnc(CC(=O)Nc3ccccc3C)s2)cc1C`, the inhibition was 17.1% (inactive).

Take `COc1ccc2c(c1)CC(C(=O)Nc1ccc(-c3cn[nH]c3)cc1O[C@H]1CCOC1)CO2` (stereo partly drawn): the inhibition was 16.3% (inactive).

For the compound `CCCCOc1ccccc1OCCCN1CCN(C)CC1`, the inhibition is -4.11% (inactive).

On to `O=C(CSc1cn(Cc2cccc(F)c2)c2ccccc12)Nc1ccccc1`, for which the inhibition is -4.78% (inactive).

In the case of `COc1cc(Br)cc(CN2CCCN(C)CC2)c1O`, the inhibition was 7.81% (inactive).

Take `COc1ccc(NC(=O)NN2CCN(C)CC2)c(OC)c1`: the inhibition is -3.56% (inactive).

Take `COCCN1C(=O)/C(=C/c2cc(OC)c(O)c([N+](=O)[O-])c2)SC1=S`: the inhibition was 14.8% (inactive).

With `CCN1CCN(CCOCCOc2ccc([N+](=O)[O-])cc2)CC1`, the inhibition is 72% (active).

For `Cc1ccc(CN2CCOCC2)c(C)c1`, the inhibition was -2.63% (inactive).

Regarding `O=C(Nc1cccc(N2CCC(N(CC3CCC3)CC3CCCO3)CC2)c1)c1cccnc1` (stereo not drawn), the inhibition is 21.5% (inactive).

Turning to `COc1ccc(OC)c(-n2nnnc2SCC(=O)N2CCc3ccccc32)c1`, the inhibition was 9.95% (inactive).

Consider `COc1ccccc1-n1cnnc1SCC(=O)Nc1sc2c(c1C#N)CCCC2`, for which the inhibition is -6.73% (inactive).

As for `O=C(O)C1c2ccccc2C(=O)N(Cc2ccc(F)cc2)C1c1cccc(F)c1` (stereo not drawn), the inhibition was 10.8% (inactive).

On to `O=C(CC1CCCCC1)NCc1ccc(F)cc1`, for which the inhibition is -4.27% (inactive).

Take `O=S(=O)(NCc1cccnc1)c1ccc(-n2cnnn2)cc1`: the inhibition is -8.13% (inactive).

Take `c1ccc(COc2ccccc2CNCc2cccnc2)cc1`: the inhibition was -4.27% (inactive).

Take `COc1cc(CN(CCN(C)C)Cc2ccccc2)cc(OC)c1`: the inhibition was 70% (active).

Consider `CC(C)C(=O)Nc1ccc(CN2CCOCC2)cc1`, for which the inhibition is 1.55% (inactive).

Take `O=C(N/N=C/c1ccc([N+](=O)[O-])cc1)c1cccc(I)c1`: the inhibition is 10.1% (inactive).

With `COC(=O)C1=C(O)/C(=C\c2ccccc2C(F)(F)F)N=C1C`, the inhibition is 1.73% (inactive).

`Cc1ccc(-c2noc(CN(C(C)C)S(=O)(=O)c3ccc(F)cc3)n2)cc1`: the inhibition was -1.65% (inactive).

On to `Cc1cc(C)nc(NC(=O)c2ccccc2Br)c1`, for which the inhibition is -3% (inactive).

With `CC(=O)c1ccc(NC(=O)C(C)NCc2ccc(Cl)cc2)cc1` (stereo not drawn), the inhibition was 3.65% (inactive).

Take `COc1cc(CN2CCN(Cc3cc(OC)c(OC)cc3OC)CC2)cc(OC)c1`: the inhibition was 75.9% (active).

With `C/C(=N\Nc1ccc(Cl)c(C(=O)O)c1)c1ccc([N+](=O)[O-])cc1`, the inhibition was 0.79% (inactive).

For `Fc1ccccc1OCCCCn1cncn1`, the inhibition is 20.2% (inactive).

Take `CSc1nnc(SCc2nc3sc(C(=O)O)c(C)c3c(=O)[nH]2)s1`: the inhibition was 55.8% (active).

Consider `CN1C(=O)CSC1=Nc1ccc(Cl)c(Cl)c1`, for which the inhibition was -5.98% (inactive).

Regarding `COc1cccc(CN2CCC(C(=O)NC(C)(C)C)CC2)c1`, the inhibition was 18.9% (inactive).

In the case of `Cc1ccc(Cl)c(OCCn2cnc3ccccc3c2=O)c1`, the inhibition is 10.1% (inactive).

For the compound `COc1ccc(N2CCN(Cc3ccc(Br)s3)CC2)cc1`, the inhibition is 71.6% (active).

For `CCN(CC)S(=O)(=O)c1ccc(OCC(=O)Nc2ccc(C(C)=O)cc2)c([N+](=O)[O-])c1`, the inhibition was -5.88% (inactive).

In the case of `O=C1N[C@H](Cc2ccc(O)cc2)C(=O)N2CCN(C(=O)c3ccccc3Cl)C[C@H]12`, the inhibition is -6.27% (inactive).

As to `O=C(Nc1ccc(-c2cn3ccccc3n2)cc1)c1ccc(Br)o1`, the inhibition was 11.4% (inactive).

Regarding `CC(C)OC(=O)C1=c2/c(=C/c3ccco3)c(N)c(C#N)n2C(=O)C(c2ccco2)S1` (stereo not drawn), the inhibition is 14.9% (inactive).

Turning to `O=C(O)CNC(=O)/C(=C/c1ccc2c(c1)OCO2)NC(=O)c1cccc(Br)c1`, the inhibition was -6.12% (inactive).

As to `CCOc1ccc(OCCN2CCNCC2)cc1`, the inhibition is 12.2% (inactive).

As for `O=C(CN1CCCCCC1)N/N=C/c1ccc(Cl)cc1`, the inhibition was 20% (inactive).

Consider `Cc1ccc(C)c(N2CCN(Cc3nnnn3Cc3ccc(F)cc3)CC2)c1`, for which the inhibition is 13.1% (inactive).

On to `CCCC(C)C(=O)Nc1nc2c(s1)C(=O)CC(C)(C)C2` (stereo not drawn), for which the inhibition is 6.86% (inactive).

With `O=C(NCc1ccccc1)c1ccc2c(c1)nc(SCc1ccc([N+](=O)[O-])cc1)n1c3ccccc3nc21`, the inhibition was 13.9% (inactive).

In the case of `N#Cc1ccc(/C=N/NC(=O)c2cc([N+](=O)[O-])cc([N+](=O)[O-])c2)cc1`, the inhibition was 66.5% (active).

With `Cc1ccc(OCCOCCN2CCN(C)CC2)c(Br)c1`, the inhibition is 42.5% (inactive).

`CCN(CC)C(=O)C(Cc1ccccc1)NCC(=O)Nc1ccc(C)cc1` (stereo not drawn): the inhibition is 10.3% (inactive).

On to `COc1ccc(CN2CCN(CCCc3ccccc3)C(CCO)C2)cc1O` (stereo not drawn), for which the inhibition is 7.3% (inactive).

Usually inhibition stands for the relative decrease from the control value, in per cent.
